# Data as given in PubChem BioAssay (NCATS).
# Inconclusive results are not listed. Values without a mark were called inactive. Calls of active or inactive are those of the source. The call rests on the fitted dose curve; in most records, active means well fitted inhibition curve with a large enough effect; inconclusive means small, poorly fitted or top-dose-only effect; inactive means flat fitted curve, though single readings scatter.
# Target: Tyrosyl-DNA phosphodiesterase 1 (Homo sapiens) (UniProt Q9NUW8)
# Test: Confirmation Assay for Inhibitors of Tyrosyl-DNA Phosphodiesterase (TDP1) (AID 489007); further: nearly all actives have a fitted effect of over 40% in size
# Settings: recombinant human TDP1 enzymatic activity, dose-response
# In short: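 AlphaScreen read-out: streptavidin donor and anti-FITC acceptor beads (10 ug/ml) bind intact substrate, so Tdp1 removal of tyrosine-FITC lowers signal. Enzyme 1 nM, substrate 15 nM, 5 min reaction at room temperature after 15 min compound preincubation.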
# Potency means the concentration at half of the fitted maximal effect.
# Chain of Tyrosyl-DNA phosphodiesterase 1 (Homo sapiens) (Q9NUW8 whole entry, looked up): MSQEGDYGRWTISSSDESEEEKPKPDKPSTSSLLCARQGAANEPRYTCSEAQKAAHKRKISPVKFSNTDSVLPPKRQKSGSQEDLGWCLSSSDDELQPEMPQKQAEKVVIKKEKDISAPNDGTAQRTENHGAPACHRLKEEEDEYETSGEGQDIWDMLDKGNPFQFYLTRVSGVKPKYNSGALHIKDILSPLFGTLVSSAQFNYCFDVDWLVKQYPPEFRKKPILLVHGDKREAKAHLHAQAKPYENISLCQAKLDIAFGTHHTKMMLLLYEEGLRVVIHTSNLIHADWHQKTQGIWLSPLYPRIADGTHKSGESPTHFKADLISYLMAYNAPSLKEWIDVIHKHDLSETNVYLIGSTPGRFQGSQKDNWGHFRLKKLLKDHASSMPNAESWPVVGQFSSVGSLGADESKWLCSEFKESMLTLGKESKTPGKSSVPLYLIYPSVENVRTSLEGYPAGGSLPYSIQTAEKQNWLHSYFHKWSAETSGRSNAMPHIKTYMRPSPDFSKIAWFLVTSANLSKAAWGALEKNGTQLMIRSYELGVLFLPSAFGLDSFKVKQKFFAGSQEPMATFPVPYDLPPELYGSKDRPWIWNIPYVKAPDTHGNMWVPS
smiles,measurement,value
O=C(O)C1C2C=CC(CC2)C1C(=O)O (stereo unspecified),Potency,7.94 µM (active)
